An excerpt weighted towards active compounds, which were near 4.7% of everything screened.
PfHsp90 set2 – growth inhibition of PfHsp90-expressing yeast, primary screen, antimalarial PfHsp90 inhibitor project, S. cerevisiae, BacTiter-Glo luminescence, single point, set 2 | BacTiter-Glo ATP, 48 h; yeast lacking PDR1 and PDR3 efflux regulators | inhibition, % at 9.4 µM | 0.32% of 310,000 active;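 active means every replicate shows inhibition above about 80%, whatever the replicate mean, limit read from the data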;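 further: 0% = DMSO neutral controls and 100% = 20 µM radicicol positive controls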
EBI2 block – EBI2 receptor antagonists, beta-arrestin recruitment, primary screen, cell-based, luminescence, 7a,25-OHC stimulation, uHTS; G-protein coupled receptor 183 (Homo sapiens), P32249; 7a,25-OHC stimulated; inhibition, % at 5 µM; 0.81% of 360,000 active; AID 651636, 2012; in the data active means inhibition above about 38%;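 further: enzyme fragment complementation signal reports receptor beta-arrestin coupling in cells; 0% = agonist plus DMSO wells and 100% = wells without agonist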
Target sequence (P32249 whole entry, looked up, the tested form may be a part): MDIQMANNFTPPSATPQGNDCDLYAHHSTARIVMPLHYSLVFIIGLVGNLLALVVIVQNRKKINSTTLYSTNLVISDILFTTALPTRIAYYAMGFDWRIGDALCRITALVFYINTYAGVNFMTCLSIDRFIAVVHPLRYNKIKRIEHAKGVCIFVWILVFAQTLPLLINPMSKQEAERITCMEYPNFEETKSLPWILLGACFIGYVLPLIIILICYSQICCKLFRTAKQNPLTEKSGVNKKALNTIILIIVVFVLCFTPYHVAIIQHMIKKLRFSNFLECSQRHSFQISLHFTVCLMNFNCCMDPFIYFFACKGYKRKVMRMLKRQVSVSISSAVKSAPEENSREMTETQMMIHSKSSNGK
TIM10 inh – growth inhibitors of isogenic TIM10 control yeast, primary screen, counter-screen for tim10-1 yeast inhibitor project, luminescence, uHTS; S. cerevisiae TIM10 strain growth, BacTiter-Glo luminescence, 24 h; inhibition, % at 10 µM; 1.4% of 330,000 active;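 active means inhibition of 40% or more at the single tested concentration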;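 further: wild-type TIM10 isogenic control strain grown at permissive 25 °C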
tim23-1 inh – growth inhibitors of tim23-1 mutant yeast, primary screen, luminescence, uHTS; inhibition, % at 20 µM; S. cerevisiae tim23-1 growth, BacTiter-Glo luminescence, 24 h; AID 463212, 2010; 1.3% of 330,000 active;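 active means growth inhibition of the mutant yeast at or above 50%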;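 further: temperature-sensitive mutant grown at 25 °C; plate controls were DMSO-treated mutant yeast for no effect and medium wells lacking yeast for full effect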
tim10-1 inh – growth inhibitors of tim10-1 mutant yeast, primary screen, luminescence, uHTS. inhibition, % at 20 µM. AID 463190, 2010. S. cerevisiae tim10-1 ts strain growth, BacTiter-Glo, 24 h. 2.2% of 330,000 active;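 active means inhibition of at least 40%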;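 further: mutant grown at 25 °C; 0% = DMSO wells with yeast and 100% = wells holding no yeast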
SKKanGAS inh – S. pyogenes SKKanGAS growth inhibitors in kanamycin, primary screen, streptokinase expression inhibitor project, SKKanGAS strain, BacTiter-Glo luminescence | 6 h | inhibition, % at 7.5 µM | 1.3% of 300,000 active;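 active means mean replicate score, as percent of positive control median, at least 50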;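 further: strain carries kanamycin resistance gene driven by streptokinase promoter and grows in 40 µg/ml kanamycin; loss of luminescence reflects streptokinase promoter inhibition or plain growth inhibition; 0% = median of DMSO wells and 100% = positive control at its reference dose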
tim10-1 confirm – growth inhibitors of tim10-1 mutant yeast, confirmation, single concentration, luminescence, S. cerevisiae; S. cerevisiae tim10-1 ts strain growth, BacTiter-Glo, 24 h; shares compounds with tim10-1 inh; inhibition, % at 20 µM; AID 463213, 2010; 56% of 7,400 active;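 active means inhibition of yeast growth at or above a set limit in either of two repeat tests at 20 µM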;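 further: tim10-1 mutant grown at permissive 25 °C to find synthetic lethal compounds; 0% = DMSO yeast wells and 100% = medium wells without yeast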
TIM10 conf – growth inhibitors of wild-type TIM10 yeast, confirmation, counter-screen for tim10-1 synthetic lethality project, single concentration, luminescence, S. cerevisiae | AID 463215, 2010 | shares compounds with TIM10 inh | 63% of 4,600 active | inhibition, % at 10 µM | S. cerevisiae tim10 strain growth, BacTiter-Glo luminescence, 24 h;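 active means inhibition of yeast growth at or above a set limit in either of two replicates at 10 µM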;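 further: this counterscreen used the strain with wild-type TIM10; 0% = yeast with DMSO and 100% = medium wells lacking yeast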
tim23-1 conf – tim23-1 mutant yeast growth inhibitors, confirmation, luminescence, single concentration; S. cerevisiae tim23-1 growth, BacTiter-Glo luminescence, 24 h; inhibition, % at 20 µM; shares compounds with tim23-1 inh; AID 463218, 2010; 83% of 4,400 active;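 active means inhibition above about 39% in either of two replicate wells at 20 µM, limit read from the data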;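 further: temperature-sensitive tim23-1 mutant grown at 25 °C; 0% = DMSO wells with yeast and 100% = medium wells without yeast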
* marks the source's active call; other numbers are inactive results.

What do the screens show for `O=C(Nc1scc(-c2ccc(Br)cc2)c1C(=O)O)c1ccccc1F`?
PfHsp90 set2: 19; EBI2 block: 1; TIM10 inh: 74*; tim23-1 inh: 88*; tim10-1 inh: 74*; SKKanGAS inh: 78*; tim10-1 confirm: 82*; TIM10 conf: 91*; tim23-1 conf: 89*

What do the screens show for `O=C(CN1C(=O)/C(=C/c2ccccc2)SC1=S)NNC(=O)c1ccccc1O`?
PfHsp90 set2: 9; EBI2 block: 2; TIM10 inh: -5; tim23-1 inh: -35; tim10-1 inh: 0; SKKanGAS inh: 33

How did Cc1cccc(/C(N)=N/OC(=O)c2ccc3c(c2)OCO3)c1 do in these assays?
PfHsp90 set2: 20; EBI2 block: 1; TIM10 inh: 83*; tim23-1 inh: 88*; tim10-1 inh: 75*; SKKanGAS inh: -2; tim10-1 confirm: 66*; TIM10 conf: -6; tim23-1 conf: 85*

Results for N#Cc1cc2c(nc1SCC(O)CS(=O)(=O)Cc1ccccc1)CCCC2 (configuration not stated) ?
PfHsp90 set2: 9; EBI2 block: 7; TIM10 inh: 2; tim23-1 inh: 7; tim10-1 inh: 16; SKKanGAS inh: 1

What do the screens show for `COc1ccc(-n2nc3c(c2NC(=O)COc2ccccc2OC)CS(=O)(=O)C3)cc1`?
EBI2 block: 0

How did O=Cc1cc2ccccc2nc1SCCCF do in these assays?
PfHsp90 set2: -4; EBI2 block: -37; TIM10 inh: 78*; tim23-1 inh: 67*; tim10-1 inh: 64*; SKKanGAS inh: -17; tim10-1 confirm: 69*; TIM10 conf: 72*; tim23-1 conf: 55*

How did COC(=O)c1ccc(OCC(=O)c2ccc(O)cc2O)cc1 do in these assays?
PfHsp90 set2: 7; EBI2 block: -1; TIM10 inh: 2; tim23-1 inh: 10; tim10-1 inh: 9; SKKanGAS inh: 8

Results for COc1ccc(S(=O)(=O)N2CCN(C(=O)c3cc4c(s3)CCCC4)CC2)cc1 ?
PfHsp90 set2: -23; EBI2 block: 21; TIM10 inh: 22; tim23-1 inh: 50*; tim10-1 inh: 54*; tim10-1 confirm: 39*; tim23-1 conf: 57*

What do the screens show for `CC(C)c1ccc(NC(=O)/C(C#N)=C/c2ccncc2)cc1`?
PfHsp90 set2: 22; EBI2 block: 21; TIM10 inh: 27; tim23-1 inh: 78*; tim10-1 inh: 54*; SKKanGAS inh: -5; tim10-1 confirm: 15; tim23-1 conf: 55*

Results for S=C(NCc1ccc2[nH]c3c(c2c1)CCCC3)Nc1ccccc1 ?
PfHsp90 set2: -43; EBI2 block: 21; TIM10 inh: 48*; tim23-1 inh: 53*; tim10-1 inh: 46*; SKKanGAS inh: 4; tim10-1 confirm: 43*; TIM10 conf: 51*; tim23-1 conf: 59*

What do the screens show for `O=C(CC(C(=O)NCc1ccccc1)c1nc2ccccc2c(=O)[nH]1)NCc1ccccc1` (configuration not stated)?
PfHsp90 set2: 2; EBI2 block: -5; TIM10 inh: 9; tim23-1 inh: -5; tim10-1 inh: 10; SKKanGAS inh: 0

Results for CC(C)(C)NC(=O)C(c1ccc(F)cc1)N(Cc1ccco1)C(=O)CCC(=O)Nc1ccccn1 (configuration not stated) ?
PfHsp90 set2: 12; EBI2 block: 6; TIM10 inh: 18; tim23-1 inh: 16; tim10-1 inh: 0; SKKanGAS inh: -8

What do the screens show for `COc1ccc(C(=O)CC(=O)c2ccccc2O)cc1OC`?
PfHsp90 set2: -6; EBI2 block: -2; TIM10 inh: 15; tim23-1 inh: 18; tim10-1 inh: 18; SKKanGAS inh: 10

What do the screens show for `COc1ccccc1N1CCN(Cc2cc(Br)c(O)c3ncccc23)CC1`?
PfHsp90 set2: -70; EBI2 block: 12; TIM10 inh: -9; tim23-1 inh: 68*; tim10-1 inh: 54*; SKKanGAS inh: 82*; tim10-1 confirm: 19; tim23-1 conf: 57*

What do the screens show for `O=C(NCc1cccnc1)c1cc(C2CCCCN2C(=O)c2ccc(Cl)cc2)on1` (configuration not stated)?
EBI2 block: 0

What do the screens show for `CCCn1nc([N+](=O)[O-])c(C(C#N)c2nc3ccccc3s2)c(Cl)c1=O` (configuration not stated)?
PfHsp90 set2: -15; EBI2 block: 1; TIM10 inh: 68*; tim23-1 inh: 72*; tim10-1 inh: 73*; SKKanGAS inh: 4; tim10-1 confirm: 62*; TIM10 conf: 88*; tim23-1 conf: 34

Results for Cc1ccc(/C(N)=N/OC(=O)c2ccc(F)cc2)cc1 ?
PfHsp90 set2: 14; EBI2 block: 6; TIM10 inh: 67*; tim23-1 inh: 68*; tim10-1 inh: 59*; SKKanGAS inh: -3; tim10-1 confirm: 55*; TIM10 conf: 69*; tim23-1 conf: 65*

How did COc1ccccc1N1CCN(C(=O)c2cc(=O)c3ccc(C)cc3o2)CC1 do in these assays?
PfHsp90 set2: -5; EBI2 block: 43; TIM10 inh: 15; tim23-1 inh: 18; tim10-1 inh: 28; SKKanGAS inh: 2

How did COC(=O)C12CCC(C)(c3nc4ccccc4nc31)C2(C)C (configuration not stated) do in these assays?
PfHsp90 set2: 34; EBI2 block: -2; TIM10 inh: 20; tim23-1 inh: 8; tim10-1 inh: 27; SKKanGAS inh: 1

How did COc1ccc(N(C)S(=O)(=O)c2cccc(C(=O)Nc3nnc(C)s3)c2)cc1 do in these assays?
PfHsp90 set2: 2; EBI2 block: -6; TIM10 inh: -8; tim23-1 inh: -3; tim10-1 inh: 16

Compound activity (PubChem BioAssay)
